GLP1R cytotox: cytotoxicity in counter-screen for GLP-1R inverse agonists. actives 0.13% (n = 410,000). Potency, µM (doses to about 38.3 µM), inactives show top-dose activity change, negative = inhibition, most hits filed as inhibitors. HEK293 cAMP-luciferase reporter cells, luminescence, 24 h;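 note: loss of luciferase light is scored as toxicity; % is set by controls: 0 for no effect and ±100 for the full control effect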
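Seeding density was 200 cells/uL; after overnight-length (12 h) culture, 23 nL compounds went on for 24 h at 37 °C. Readout used a luciferase detection reagent, luminescence taken after 12 min at room temperature.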
GLP-1R inv ag: GLP-1 receptor (human) inverse agonism; P43220; HEK293 GLP-1R CRE-luciferase, luminescence, 24 h; GLP-1R form is constitutively active; Potency, µM (doses to about 38.3 µM), without a hit: top-dose activity change, negative = inhibition, most hits filed as inhibitors; actives 1.6% (n = 410,000); AID 624417; note: % is set by controls: 0 for no effect and ±100 for the full control effect; nearly all actives have a fitted effect of over 55% in size
Target sequence (P43220 whole entry, looked up): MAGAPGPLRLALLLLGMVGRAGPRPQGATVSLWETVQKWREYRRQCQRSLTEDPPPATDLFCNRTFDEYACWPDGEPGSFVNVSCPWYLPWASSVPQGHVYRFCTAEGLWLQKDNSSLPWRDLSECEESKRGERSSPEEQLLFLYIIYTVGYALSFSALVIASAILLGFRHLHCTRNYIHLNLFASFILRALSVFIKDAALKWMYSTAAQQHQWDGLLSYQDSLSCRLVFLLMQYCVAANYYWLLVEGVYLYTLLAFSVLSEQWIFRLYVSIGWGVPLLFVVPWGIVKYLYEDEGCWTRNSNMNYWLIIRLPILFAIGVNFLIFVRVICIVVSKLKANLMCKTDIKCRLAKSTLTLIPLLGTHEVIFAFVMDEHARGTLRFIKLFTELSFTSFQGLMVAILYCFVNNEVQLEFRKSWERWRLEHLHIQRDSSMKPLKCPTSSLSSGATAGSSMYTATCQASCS
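Cells are plated, allowed 12 hours at 37 deg C, then treated with compounds for 24 hr before luciferase detection reagent is added and luminescence is read after 12 min at room temperature. The HEK293 line carries constitutively active GLP-1R with a cAMP-responsive reporter.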
GLP-1R agonist: agonists of human GLP-1 receptor; HEK293 GLP-1R CRE-luciferase, luminescence, 4-6 h; cells express a hypersensitive GLP-1R form; AID 624172; Potency, µM (top dose mostly 45.6 µM), without a hit: at the highest dose activation, usual class: activators; actives 0.007% (n = 380,000); note: % of control where 0% means no effect
ClpP mod: qHTS Assay for Activators of ClpP; purified B. subtilis ClpP, FRET peptide cleavage, 20 min; Potency, µM (top dose mostly 57.5 µM), for inactives: top-dose activity change, negative = active; actives 1.9% (n = 340,000); AID 651965, 2013; active = well fitted falling curve with a large enough effect; inconclusive = small, poorly fitted or top-dose-only effect; inactive = no such curve, though single readings can be large or run the other way; note: the source files actives as falling curves though it sought activators and does not explain the sign; nearly all actives have a fitted effect of over 65% in size
Target sequence (P80244 whole entry, looked up): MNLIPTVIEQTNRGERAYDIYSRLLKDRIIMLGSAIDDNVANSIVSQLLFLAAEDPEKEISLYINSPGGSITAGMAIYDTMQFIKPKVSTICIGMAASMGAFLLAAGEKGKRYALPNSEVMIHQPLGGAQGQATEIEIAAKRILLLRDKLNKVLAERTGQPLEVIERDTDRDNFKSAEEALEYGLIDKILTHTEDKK
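Purified B. subtilis ClpP, 10 microg/mL final in Tris/HCl pH8 with KCl, BSA, glycerol and Tween-20, cleaved an Abz/nitrotyrosine-quenched decapeptide. Fluorescence (ex 320, em 430) was read at 0 and 20 min at room temperature. Delta was normalized to 5.8 microM ADEP and DMSO/no-enzyme controls.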
The depositor's hits bear a star; ? = inconclusive; · = not tested or not shown; [ ] = dose if it differs, or a comment. Compounds with a hit are over-represented: about 3.2% of the library has one in this group of screens. Unless noted, calls come from the whole dose curve; as a rule, active = well fitted curve in the direction sought with a large enough effect; inconclusive = small, poorly fitted or top-dose-only effect, or another doubt; inactive = no such curve, though single readings can be large; an effect the other way counts as inactive or inconclusive. Potency is the fitted concentration of half-maximal effect.

SMILES	GLP1R cytotox	GLP-1R inv ag	GLP-1R agonist	ClpP mod
Cc1ccc(-c2onc(C)c2C)cc1S(=O)(=O)Nc1cccc(Cl)c1C	?	10µM*	·	1%
Cc1cc(Cl)ccc1NC(=O)NC1CCN(S(=O)(=O)c2ccc(F)cc2)CC1	?	6.3µM*	-5%	5%
Cn1c(=O)n(CCCc2ccccc2)c(=O)c2c1nc1n2CCN1c1ccccc1	-9%	13%	·	-15%
O=C(CN1CCOCC1)N1N=C(c2cccs2)CC1c1cccs1 (stereo not drawn)	-2%	7%	0%	·
Cc1cc(OCCNCCO)cc(C)c1Cl	82%	8.9µM*	0%	-2%
CCC1(C)Cc2c(sc3nc(NC)n(C)c(=O)c23)CO1 (stereo not drawn)	-4%	0%	3%	14µM*
COc1ccc(NC(=O)Cn2cc(S(=O)(=O)Cc3ccc(F)cc3)c3ccccc32)cc1OC	-9%	-3%	·	3%
C#CCN(C(=O)c1cc(COc2ccc(C)c(C)c2)on1)C1CCCCC1	-4%	10µM*	9%	2%
C#CCn1c(=NC(=O)c2ccc(S(=O)(=O)N3CCc4ccccc4C3)cc2)sc2cc(S(N)(=O)=O)ccc21	3.5µM*	4µM*	-31%	28µM*
Cc1ccc(CNC(=O)CCNS(=O)(=O)c2ccc3c(c2)CCCC(=O)N3)cc1	4%	-19%	9%	-28%
Cc1ccc(S(=O)(=O)N2CCN(C)CC2)cc1C	5%	6%	-2%	-1%
O=c1/c(=C/c2ccco2)sc2n1CN(c1ccccc1)CN=2	0%	0%	2%	25µM*
CN(CC(=O)NCC(c1ccco1)N1CCCCC1)S(=O)(=O)c1ccc(Cl)cc1 (stereo not drawn)	0%	13µM*	15%	-1%
CC(=O)c1ccc(S(=O)(=O)N2CCn3cccc3C2c2ccc(C)cc2)cc1 (stereo not drawn)	0%	4%	·	-5%
Cc1ccccc1Cn1c(C)c(CNCCCc2ccccc2)c(C(=O)O)c1C	5%	-3%	·	0%
COc1ccc(CCN2C(=O)CSC2=S)cc1OC	?	5.6µM*	2%	·
Cc1cc(N2CCN(C(c3ccccc3)c3ccccc3)CC2)n2ncnc2n1	-10%	11µM*	21%	1%
Cc1cc(C)n(-c2nc(SCCN(C)C)c3c4c(sc3n2)COC(C)(C)C4)n1	?	?	0%	?
Cc1nn(Cc2ccc(Cl)cc2Cl)c(C)c1NC(=O)c1ccc(COc2cc(Cl)ccc2Cl)o1	-12%	?	2%	0%
CCc1ccc(S(=O)(=O)c2n[nH]n3c2nc(=O)c2ccccc23)cc1	-4%	-17%	-1%	32µM*
CCOC(=O)c1ccc2[nH]c(C)c(C)c2c1	14%	-29%	21%	-8%
CCNC(=O)OCC(CC)NC(=O)OCC(C)C (stereo not drawn)	0%	9%	2%	1%
CSC(=NNC(=O)c1ccc(O)cc1)SC	-2%	16%	0%	28µM*
CCOc1ccc(CCNC(=O)CCn2c(=O)c3cccn3c3ccc(F)cc32)cc1	5%	7%	·	-5%
CCN1CCSc2ccc(C(=O)NCc3cccc(Br)c3)cc21	2%	10µM*	18%	4%
SMILES	GLP1R cytotox	GLP-1R inv ag	GLP-1R agonist	ClpP mod
O=C1c2ccsc2SCCN1Cc1ccc(Cl)cc1	-8%	-30%	1%	-3%
CCCCN(S(=O)(=O)c1ccccc1)S(=O)(=O)c1ccccc1	-5%	10µM*	18%	·
O=C(CSc1nc2ccc(Cl)cc2[nH]1)NC1CCCc2ccccc21 (stereo not drawn)	-18%	8.9µM*	16%	·
CCc1ccc(S(=O)(=O)c2nnn3c2nc(N2CCN(c4ccccc4)CC2)c2cc(Cl)ccc23)cc1	3%	1%	·	1%
COc1ccccc1C=NNC(=O)NN=Cc1ccccc1OC	-18%	?	22%	·
O=C(Nc1ccc(Br)cn1)c1cccc2ccccc12	-38%	?	17%	25µM*
Cc1c(C#N)c2ncn(Cc3ccccn3)c(=O)c2n1-c1ccccc1	10%	35%	1%	28µM*
CS(=O)(=O)N(CCc1ccccc1)CC(=O)Nc1ccc(OCc2ccccc2)cc1	-1%	11µM*	8%	-2%
CC(=O)C(C)Oc1cc(C)cc2oc(=O)c(C)c(C)c12 (stereo not drawn)	-8%	5%	0%	3.2µM*
COc1cccc(-c2cc3nc(-c4ccccc4)cc(N4CCC5(CC4)OCCO5)n3n2)c1	3%	0%	7%	16µM*
O=C(Nc1ccc(Cl)c(-c2nc3cc(Cl)ccc3o2)c1)c1cc([N+](=O)[O-])ccc1N1CCOCC1	1%	1%	1%	-2%
CCOc1ccc(CNc2ccc3c(c2)ncn3C(C)(C)C)cc1	-16%	6%	25%	-27%
CN(C)CC/C=C1/c2ccccc2CS(=O)(=O)c2ccccc21	-8%	8%	6%	·
CO/N=C(/C(=O)N[C@@H]1C(=O)N2C(C(=O)OC(C)OC(C)=O)=C(COC(N)=O)CS[C@H]12)c1ccco1 (stereo partly drawn)	·	·	6%	·
CCCCC#Cc1ccc2c(c1)COc1c3ccccc3nn1-2	2%	-3%	4%	-5%
CCC(=O)Nc1ccccc1-c1nc2ccccc2n(CC(=O)Nc2ccccc2OC)c1=O	-4%	3%	·	-1%
CN1CCN(S(=O)(=O)c2ccc(Cc3ccc(S(=O)(=O)N4CCN(C)CC4)cc3)cc2)CC1	-1%	5.6µM*	-9%	-1%
CCN(CC)S(=O)(=O)c1cccc(C(=O)N[C@H](C(=O)NCc2ccccc2F)C(C)C)c1	2%	?	-1%	-6%
Cc1ccc(CNC(=O)c2cccc(Nc3nc4ccccc4n4nnnc34)c2)cc1	9%	21%	·	-9%
CC(=O)Nc1cccc(OCC(=O)NS(=O)(=O)c2ccc(Cl)cc2)c1	17%	42%	-9%	32µM*
O=C(CSc1nc(=O)[nH]c2c1CCC2)NCc1ccccc1Cl	1%	12%	·	-4%
CCCOC(=O)c1cccc(Nc2nc(CCC)cc(=O)[nH]2)c1	-16%	?	·	-7%
CCOC(=O)c1cc(S(=O)(=O)N2CCN(c3cc(C)ccc3C)CC2)[nH]n1	0%	-12%	-4%	-1%
O=C(c1nc2ccccn2c1CN1CCCC(O)C1)N1CCN(C2CCCCC2)CC1 (stereo not drawn)	3%	14%	14%	-19%
COc1c(C)cc(Br)cc1C(=O)Nc1cccc(NC(=O)c2ccco2)c1	-21%	?	0%	28µM*
S=C(NCc1cccnc1)Nc1cc(Cl)cc(Cl)c1	-1%	10µM*	2%	-2%
Cc1ccc(C)c(Nc2cc(C)nc3ccccc23)c1	?	7.1µM*	-6%	-4%
CCS(=O)(=O)c1ccc2oc(Nc3cc(C)cc(C)c3)nc2c1	-18%	?	14%	-2%
COc1ccccc1C=NN=C(NN=Cc1ccccc1OC)NN=Cc1ccccc1OC	5µM*	2.2µM*	-7%	-5%
